Rows were chosen to be rich in hits. Some 1.9% of all compounds tested hit in one or more screens of this group.
BRCA1 expr act = qHTS Assay to Identify Small Molecule Activators of BRCA1 Expression | MCF7-BRCA1-FFLuc reporter, luminescence, 48 h; response scale: scaled: vehicle 0%, 10 µM genistein 100% | Potency, µM (doses to about 46.1 µM), inactives show at the top dose activation, most hits filed as activators | 380,000 tested, 1.1% active | AID 624202, 2012; note: potency is the fitted concentration of half-maximal effect; nearly all actives have a fitted effect of over 80% in size
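Cells: MCF7-BRCA1-FFLuc, 2000/well. Exposure: 48 h, 37 °C, 5% CO2. Read: luminescence, 15 min post-substrate. Controls: genistein 10 microM (maximal activation), DMSO (neutral).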
RXFP1 ag = qHTS Assay for Agonists of the Relaxin Receptor RXFP1 | Relaxin receptor 1 (Homo sapiens), Q9HBX9 | HEK293T-RXFP1 cAMP TR-FRET, 30 min; response scale: percent of porcine relaxin response, buffer zero | Potency, µM (top dose mostly 57.5 µM), for inactives: at the top dose activation, actives largely listed as activators | 370,000 tested, 0.3% active | AID 2676, 2010; note: potency is the fitted concentration of half-maximal effect; % is set by controls: 0 for no effect and ±100 for the full control effect; nearly all actives have a fitted effect of over 60% in size
Target sequence (Q9HBX9 whole entry, looked up): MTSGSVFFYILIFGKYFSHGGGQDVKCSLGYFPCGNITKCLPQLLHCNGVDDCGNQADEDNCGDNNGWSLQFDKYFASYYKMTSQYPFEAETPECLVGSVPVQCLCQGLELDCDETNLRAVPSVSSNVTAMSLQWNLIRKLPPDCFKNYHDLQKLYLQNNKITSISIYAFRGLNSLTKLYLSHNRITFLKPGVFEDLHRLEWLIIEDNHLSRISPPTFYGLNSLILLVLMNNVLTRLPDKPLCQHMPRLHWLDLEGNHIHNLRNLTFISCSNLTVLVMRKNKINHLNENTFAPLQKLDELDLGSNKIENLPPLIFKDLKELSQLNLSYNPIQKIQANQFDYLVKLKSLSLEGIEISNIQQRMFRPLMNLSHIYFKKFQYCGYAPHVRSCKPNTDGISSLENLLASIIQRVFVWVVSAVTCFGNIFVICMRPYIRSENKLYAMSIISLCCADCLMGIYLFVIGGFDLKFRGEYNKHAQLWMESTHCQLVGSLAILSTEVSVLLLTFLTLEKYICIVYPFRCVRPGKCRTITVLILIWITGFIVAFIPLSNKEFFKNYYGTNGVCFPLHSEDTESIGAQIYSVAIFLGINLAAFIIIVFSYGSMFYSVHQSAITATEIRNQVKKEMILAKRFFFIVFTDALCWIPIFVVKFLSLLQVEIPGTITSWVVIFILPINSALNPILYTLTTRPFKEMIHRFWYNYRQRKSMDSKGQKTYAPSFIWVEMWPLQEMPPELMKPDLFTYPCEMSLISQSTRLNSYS
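Agonist response is measured as cAMP accumulation in an RXFP1-transfected HEK293T line under PDE4 inhibition. Values are scaled between buffer-only and 29 nM porcine relaxin, and EC50s come from standard Hill equation fits.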
IL-2 act = qHTS of IL-2 Activators; activation, % (series mostly up to about 46 µM); IL-2 activation reporter assay, cell-based qHTS; stimulated with anti-CD3/CD4/CD28 beads; in transgenic mouse T cells; 360,000 tested, 0.065% active; in the data active = activation above about 50%; inconclusive = mostly about 30% to 49%; note: 0% is about no effect
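Using fluorescent plate cytometry, EGFP and DsRed are detected in transgenic mouse T cells stimulated 18 h at 37 degrees C with antibody-coated beads after 60 min compound pretreatment.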
NPSR antag = qHTS Assay for Antagonists of the Neuropeptide S Receptor: cAMP Signal Transduction; Potency, µM (highest dose often 38.3 µM), for inactives: at the highest dose activity change, negative = inhibition, actives largely listed as inhibitors; 220,000 tested, 1% active; AID 1461, 2008; Q6W5P4; CHO-NPSR cells, cAMP TR-FRET, antagonist mode; note: potency is the fitted concentration of half-maximal effect; % is set by controls: 0 for no effect and ±100 for the full control effect; nearly all actives have a fitted effect of over 50% in size
RXFP1 antag = qHTS Assay for Antagonists of the Relaxin Receptor RXFP1 | Relaxin receptor 1 (Homo sapiens), Q9HBX9 | HEK293-RXFP1, relaxin-stimulated cAMP HTRF, 30 min; hits give low values | activity change, negative = inhibition, % at 57.5 µM | 350,000 tested, 0.59% active;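 active = activity change of -60% or lower, but not beyond a set lower limit; inconclusive = change between -60% and -40%, or beyond the set limit; inactive = change above -40%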; note: % is set by controls: 0 for no effect and ±100 for the full control effect
Giardia kill = Small Molecules that selectively kill Giardia lamblia: qHTS. 340,000 tested, 0.15% active. activity change, % at 7.66 µM, hits read low. Giardia lamblia trophozoite viability; in the data active = activity change below about -80%; inconclusive = between about -30% and that limit;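 note: parasites exposed to compound for two days anaerobically before the ATP read; % is set by controls: 0 for no effect and ±100 for the full control effect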
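Giardia trophozoites, 100 cells per well, were exposed to compounds for 48 hrs at 37 deg C under anaerobic conditions; viability was then read as ATP content by bioluminescence after 15-30 min at room temperature.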
* marks the source's active call; other numbers are inactive results; ? = inconclusive; nt = no result given; [ ] = another dose, or the depositor's remark. Unless noted, calls come from the whole dose curve; as a rule, active = well fitted curve in the direction sought with a large enough effect; inconclusive = small, poorly fitted or top-dose-only effect, or another doubt; inactive = no such curve, though single readings can be large; an effect the other way counts as inactive or inconclusive.

SMILES | BRCA1 expr act | RXFP1 ag | IL-2 act | NPSR antag | RXFP1 antag | Giardia kill
CN(C)/C=C1\SC(=S)N(c2ccc(F)cc2)C1=O | 62% | 0% | -1 | 6% | nt | 12
COc1ccc(NC(=O)c2cc3ccccc3o/c2=N\NS(=O)(=O)c2ccc(C)cc2)cc1 | 5µM* | 3% | 2 | nt | 9 | -18
CCOC(=O)CN1CCCC1=O | nt | nt | nt | nt | 3 | nt
COC(=O)C1=C(C)N(Cc2ccccc2)C(=NCc2ccco2)N[C@H]1c1ccc(Br)cc1 | nt | 2% | nt | nt | nt | nt
OC[C@H]1O[C@@H](n2cnc3c(=S)nc[nH]c32)[C@H](O)[C@@H]1O | nt | nt | nt | nt | 8 | nt
Cn1c([N+](=O)[O-])cnc1N1CCN(c2nncs2)C1=O | -17% | 16µM* | 1 | -8% | 13 | -93*
COc1ccc(C(=O)COC(=O)c2cccc(-n3cnnn3)c2)c(OC)c1 | 2.5µM* | 5% | 2 | nt | -8 | 11
CC(=Cc1ccccc1)C(=O)c1ccccc1 | 2% | nt | -5 | nt | 1 | nt
C(=C\c1ccnc2ccccc12)/c1cccnc1 | -13% | nt | nt | nt | nt | nt
O=C(Cc1ccccc1)Nc1ccc2c(c1)OC1(CCCC1)O2 | 4µM* | -2% | 1 | nt | -12 | -10
c1ccc(-c2ccc(-c3csc4ncnc(Sc5nnnn5-c5ccccc5)c34)cc2)cc1 | -3% | nt | nt | nt | nt | nt
O=C(Nc1ccc(NC(=O)C2CC2)cc1)c1cccs1 | 10µM* | -1% | -2 | nt | -2 | 2
COCCn1c(=S)[nH]c2cc(C(=O)N3CCN(Cc4ccccc4)CC3)ccc2c1=O | 0% | nt | nt | nt | nt | 4
O=[N+]([O-])c1cc(Cc2ccccc2)cc(C=Nc2ccc(N3CCOCC3)cc2)c1O | -10% | -1% | -4 | -21% | -75* | 8
O=C(Nc1ccc2c(c1)C(=O)c1ccccc1-2)c1ccccc1 | 2.8µM* | nt | 0 | nt | 5 | 1
Clc1ccc(Cn2c3c(c4ccccc42)CCc2cc4ccccc4nc2-3)cc1 | -24% | nt | nt | nt | nt | 5
Cc1ccc(NC(=O)c2ccc(OC(=S)N3CCOCC3)cc2)cc1 | 27% | -1% | -1 | 4%[46.1 µM] | -11 | 15
O=C(COC(=O)c1n[nH]c2ccccc12)Nc1ccc(Cl)cc1[N+](=O)[O-] | -21% | 2% | 1 | -6% | -75* | -13
COc1ccc(/C(O)=C2/C(=O)C(=O)N(Cc3cccnc3)C2c2ccncc2)cc1F (stereo not given) | 10% | 6% | -2 | 6%[46.1 µM] | 10 | 15
COc1ccc(CN2CCN(c3ncnc4scc(-c5ccc(F)cc5)c34)CC2)cc1 | -60% | -1% | -7 | nt | -61* | 1
O=C(Nc1ccc(F)c(Cl)c1)N1CCCC1 | 25% | -1% | -4 | -38% | 23 | -5
S=c1[nH]nc(-c2cc3c(s2)-c2ccccc2CC3)o1 | 73% | 18% | -1 | 10µM* | 17 | -18
CN(C)c1ccc(NC(=O)COC(=O)CNC(=O)c2cccs2)cc1 | -13% | -5% | 0 | nt | -4 | ?
Cc1ccc(-c2cc(C(=O)Nc3cc(C)ccc3O)no2)cc1 | 1.1µM* | 1% | -4 | nt | 6 | 5
CCCC(c1nnnn1C1CCCC1)N1CCN(C(=O)c2ccco2)CC1 (stereo not given) | -33% | 2% | 0 | 13µM* | -6 | 15
SMILES | BRCA1 expr act | RXFP1 ag | IL-2 act | NPSR antag | RXFP1 antag | Giardia kill
CSc1nc2ccc3nc(NC(=O)c4cccs4)sc3c2s1 | 8.9µM* | 1% | -1 | -13%[46.1 µM] | -1 | -25
O=C(Cc1ccc(OCCC2CCCCC2)cc1)NO | 3% | nt | nt | nt | nt | nt
NS(=O)(=O)c1ccc(CCNC(=O)C2CCC(Cn3c(=S)[nH]c4ccccc4c3=O)CC2)cc1 (stereo not given) | 13% | 5% | -3 | 9% | -69* | -14
CN(C)CCNC(=O)/C(=C/c1ccc(-c2ccc(Cl)cc2Cl)o1)NC(=O)c1ccccc1 | -74% | -1% | 1 | ? | -70* | 18
COC(=O)CNC(=O)C1CCN(C(=O)OCc2ccccc2)CC1 | 96% | -1% | 0 | -10%[46.1 µM] | -2 | -6
CCOC(=O)c1c(Nc2ccc(OC)cc2)nnc(-c2ccccc2)c1-c1ccccc1 | 19% | -2% | nt | nt | nt | nt
CC1CC=CC2C1C(=O)N(Cc1ccccc1)C2c1ccc(F)c(/C=C/c2ccccc2)c1 (stereo not given) | nt | nt | nt | nt | nt | 22
O=C(CCN1C(=O)/C(=C\C=C\c2ccccc2)SC1=S)Nc1cccc(C(=O)O)c1 | 6.3µM* | -3% | -4 | nt | -3 | -13
O=C1C=CC(=O)c2c(O)c(N3CCN(CCOCCO)CC3)c(Br)c(O)c21 | -78% | nt | -1 | nt | -105* | 14
COc1ccc(CCNC(=O)COc2ncnc3cc([N+](=O)[O-])ccc23)cc1 | -4% | 3% | 0 | 19%[46.1 µM] | 4 | -11
CN1C2CCC1CC(NC(=O)n1c(=O)[nH]c3ccccc31)C2 (stereo not given) | nt | nt | nt | nt | 12 | nt
CCC(C)Sc1oc(-c2ccco2)nc1S(=O)(=O)c1ccc(C)cc1 (stereo not given) | nt | 0% | nt | nt | -9 | nt
CNC(=O)c1cnn(-c2nc(N)c3ncn([C@@H]4O[C@H](CO)[C@@H](O)[C@H]4O)c3n2)c1 | nt | nt | nt | nt | 7 | nt
Cc1cc(C)n(C(=O)CNC(=O)c2ccc(C(C)(C)C)cc2)n1 | 28% | -3% | 1 | nt | -116* | 8
CCN(CC)CCCNC(=O)C1c2ccccc2C(=O)N(CCOC)C1c1ccc(F)cc1 (stereo not given) | 1% | -2% | 0 | -14% | -15 | 4
O=c1oc2ccc3ccccc3c2cc1-c1nnc(-c2ccccc2)o1 | 50% | 2% | 2 | -14%[46.1 µM] | -15 | 9
COc1cc(/C=N/n2cnnc2)ccc1OCc1ccc(C)cc1 | 10µM* | 3% | 0 | 29%[46.1 µM] | -10 | 8
Cc1sc2cc3c(c(C(=O)c4ccccc4)[n+]2c1C)-c1cccc2cccc-3c12 | -74% | 0% | -3 | ? | -39 | 15
O=C(O)c1ccc(-c2ccccn2)s1 | 10µM* | 27% | 1 | -19% | -3 | -8
COc1ccc(-[n+]2c(C)cc(/C=C3\Sc4ccccc4N3C)cc2C)cc1 | -24% | 4% | 25 | ? | ? | -1
CC(COc1ccccc1)NN (stereo not given) | nt | nt | nt | nt | -11 | nt
COc1ccccc1C1C(C(=O)c2ccco2)=C(O)C(=O)N1c1cc(C)on1 (stereo not given) | -3% | ? | 0 | nt | -19 | 14

Screening results deposited in PubChem BioAssay by National Center for Advancing Translational Sciences (NCATS).
